FLuc counter: counter-screen for miR-21 project: firefly luciferase inhibitors or activators; purified FLuc, Km substrates, luminescence inhibition; P08659; 360,000 tested, 6.9% active; Potency, µM (doses to about 57.5 µM), without a hit: top-dose activity change, negative = inhibition, usual class: inhibitors; AID 588342;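 further: plate controls were vehicle for no effect and reference inhibitor for full effect; nearly all actives have a fitted effect of over 55% in size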
Target sequence (P08659 whole entry, looked up): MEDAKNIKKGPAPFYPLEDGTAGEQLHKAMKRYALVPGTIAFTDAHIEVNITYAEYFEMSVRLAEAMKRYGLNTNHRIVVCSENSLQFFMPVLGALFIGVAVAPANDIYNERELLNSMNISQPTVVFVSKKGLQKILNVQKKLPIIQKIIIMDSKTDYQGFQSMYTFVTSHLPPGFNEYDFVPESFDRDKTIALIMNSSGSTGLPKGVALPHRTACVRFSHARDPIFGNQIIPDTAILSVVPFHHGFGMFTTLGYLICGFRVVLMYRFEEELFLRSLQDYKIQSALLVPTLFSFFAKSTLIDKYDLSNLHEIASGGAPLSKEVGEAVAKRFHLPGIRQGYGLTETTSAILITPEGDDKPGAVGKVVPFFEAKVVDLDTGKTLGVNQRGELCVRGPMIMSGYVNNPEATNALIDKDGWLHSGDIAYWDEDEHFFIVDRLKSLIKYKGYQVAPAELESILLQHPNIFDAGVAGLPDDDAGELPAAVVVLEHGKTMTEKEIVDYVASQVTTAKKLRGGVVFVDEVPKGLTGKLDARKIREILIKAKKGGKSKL
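Purified P. pyralis luciferase, 10 nM final, with Km-level 10 uM D-luciferin and 10 uM ATP in 50 mM Tris acetate pH 7.5, 10 mM Mg acetate, 0.01% Tween-20, 0.05% BSA; 6-point qHTS titration about 60 µM downward; luminescence read.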
NPC1 promoter act: activators of NPC1 promoter | 320,000 tested, 2.4% active | Huh7 NPC1 promoter luciferase reporter, 24 h | AID 485313 | Potency, µM (titrated, usually from 9.22 µM), for the others: at the top dose activation, usual class: activators; further: % of control where 0% means no effect; nearly all actives have a fitted effect of over 60% in size
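Luminescence from an NPC1 promoter-driven luciferase reporter in stably transfected Huh7 cells was measured after 24 h compound treatment at 37 °C, followed by 10 min ambient incubation with luciferase detection reagent.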
Rab9 prom act: activates the Rab9 promoter | Huh7 Rab9 promoter-luciferase reporter, luminescence, 24 h | AID 485297 | Potency, µM (doses to about 9.22 µM), inactives show top-dose activation, negative = inhibition, most hits filed as activators | 320,000 tested, 2.8% active; further: % of control where 0% means no effect; nearly all actives have a fitted effect of over 60% in size
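Luminescence from Amplite-detected luciferase (10 minutes, ambient) reports Rab9 promoter activation. Before that, stable Rab9-luciferase Huh7 cells (1500/well, reduced-serum OP-MEM I plus 10% FBS) were exposed to compound for 24 hours at 37C.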
SMN2 splice enh: increases expression of the SMN2 splice variant. AID 1458. HEK293 SMN2-luciferase splicing reporter, luminescence, 30-36 h. Potency, µM (top dose mostly 46.1 µM), for inactives: at the highest dose activity change, positive = activation, most hits filed as activators. 210,000 tested, 2.8% active; further: % of control where 0% means no effect; nearly all actives have a fitted effect of over 55% in size
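HEK293 cells carry an SMN2 […]–luciferase reporter in which exon 7 inclusion puts luciferase in frame. Cells were plated 10-12 h before compound addition, then incubated 30-36 h at 37C. ONE-Glo luminescence was read; sodium butyrate at 4.5 mM final served as control.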
ELG1 genotox: inducers of genotoxicity in HEK293T ELG1-luciferase cells | 330,000 tested, 1.3% active | AID 504466 | HEK293T ELG1-luciferase reporter, luminescence, 16 h | Potency, µM (series often up to 46 µM), for inactives: at the top dose activity change, positive = activation, hits mostly activators; further: % of control where 0% means no effect; nearly all actives have a fitted effect of over 60% in size
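Genotoxic stress is detected as increased luminescence from luciferase-tagged ELG1 in HEK293T cells, measured with ONE-Glo after a 16 hr treatment at 37 °C.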
* hit, by the source's call; ? = inconclusive; . = not tested or not shown; [ ] = remark or other dose. In the library only some 7.5% were active in any assay of this set; here they are far more common. The call rests on the fitted dose curve; in most records, active means well fitted curve in the direction sought with a large enough effect; inconclusive means small, poorly fitted or top-dose-only effect, or another doubt; inactive means no such curve, though single readings can be large; an effect the other way counts as inactive or inconclusive. Potency means the concentration at half of the fitted maximal effect.

SMILES	FLuc counter	NPC1 promoter act	Rab9 prom act	SMN2 splice enh	ELG1 genotox
N/C(=N\OC(=O)CCCc1ccccc1)c1ccc(Br)cc1	5.2%	-3.7%	-9.4%	.	15.1%
COc1ccc(NC(=O)c2csc3c2CCCCC3)c(OC)c1	?	0.1%	4.8%	9.3%	-2.5%
CCOC(=O)c1sc(=S)n(-c2ccc3c(c2)OCO3)c1N	-18.0%	-0.2%	-10.1%	-24.9%	-4.5%
O=c1c2sc3ccccc3c2n(Cc2ccc(F)cc2)c(=O)n1Cc1ccco1	-0.2%	.	.	-6.2%	.
Cc1cc(=O)[nH]c(SCCOc2ccc3c(c2)CCC3)n1	7.57µM*	.	.	12.6µM*	.
Cc1ccc(S(=O)(=O)Nc2ccc(-c3cn4ccc(C)cc4n3)cc2)cc1	?	-2.4%	12.1%	.	-3.9%
COc1ccc(CCNC(=O)CCCCCN2C(=O)c3ccccc3C2=O)cc1OC	-2.8%	-5.9%	-0.8%	-15.4%	-0.6%
Cc1ccc(NC(=O)c2noc3c2CCCCC3)cc1	9.53µM*	0.562µM*	0.501µM*	11.2µM*	?
CCOc1ccc(CCNC(=O)CCCc2cc(-c3ccc(OCC)cc3)on2)cc1	-7.9%	.	.	-0.4%	.
N#Cc1ccc2c(c1)C[C@]1(c3ccsc3)Oc3c(c(=O)oc4ccccc34)C2O1	3.09µM*	-0.8%[1.84 µM]	-4.0%[1.84 µM]	.	.
COc1cc(-c2nc3cnccn3c2Nc2ccccc2)ccc1O	-9.0%	-6.5%	-7.2%	14.1µM*	5.9%
O=C(OCC(=O)N1CCCCC1)c1cc2ccccc2cc1O	23.9µM*	12.5%	12.5%	-5.5%	?
Cc1ccc(NC(=O)C2OCCc3ccccc32)cc1Cl (configuration not stated)	23.9µM*	7.3%	10.5%	1.7%	11.2%
N/C(=N\OC(=O)CCc1ccccc1)c1ccc(Br)cc1	?	-4.0%	0.6%	6.3%	14.1%
O=C(O)c1ccc(C=C(c2nc3ccccc3s2)c2nc3ccccc3s2)cc1	12µM*	-2.7%	1.7%	0.3%	-1.5%
CCOC(=O)N1N=C(c2ccc(C)cc2)CC1(O)C(F)(F)F (configuration not stated)	5.36µM*	0.891µM*	0.708µM*	20.8%	?
CCC(N=c1cc(-c2ccc(OC)cc2)oc2ccc(C)cc12)C(=O)O (configuration not stated)	3.01µM*	?	9.0%	?	?
COc1ccc(C2/C=C\CC(OCc3ccccc3)CC(=O)N2Cc2cccc(F)c2)cc1 (configuration not stated)	.	.	.	.	-4.3%
Cc1cccc(CSc2cn(CC(=O)N3CCOCC3)c3ccccc23)c1	15.1µM*	?	?	?	?
Clc1ccccc1OCCCOc1cccc2cccnc12	7.57µM*	?	?	.	?
CCOC(=O)C1(Cc2ccccc2C)CCCN(C(=O)c2ccc(OC)o2)C1 (configuration not stated)	-2.2%	1.0%	0.3%	.	-4.3%
CC1=NN(c2ccccc2)C(=O)C1C(=O)c1ccccc1 (configuration not stated)	-12.8%	-1.0%	-3.3%	-3.6%	-4.5%
CCCCN=C1NN=C(c2ccc(C)c(C)c2)CS1	23.9µM*	2.82µM*	1.58µM*	14.1µM*	13.2%
COC(=O)COc1ccsc1C(=O)OC	1.2%	-2.5%	-1.5%	-11.0%	-1.3%
Cc1ccc(Nc2nc(=O)c3cccnc3s2)cc1	12µM*	3.16µM*	2.51µM*	18.4%	?
SMILES	FLuc counter	NPC1 promoter act	Rab9 prom act	SMN2 splice enh	ELG1 genotox
COc1ccc(/C=N/c2c(-c3ccc(OC)cc3)nc3n2CCS3)cc1	1.9µM*	-4.4%	18.3%	9.3%	1.6%
O=C(N/N=C/c1ccc(N2CCOCC2)s1)c1ccc(NS(=O)(=O)c2cccs2)cc1	26.9µM*	9.3%	12.1%	.	0.6%
COc1cc(C(=O)Nc2ccc(C)cc2)c2ccccc2n1	-9.1%	-22.4%	-28.2%	.	13.1%
O=C(Nc1ccc2[nH]ccc2c1)c1cccs1	9.53µM*	1.58µM*	2µM*	.	?
Cc1ccc(CNC(=O)CCCn2nc(C)c3c(C)n(-c4ccccc4)nc3c2=O)cc1	0.4%	-5.8%	-4.0%	.	-0.3%
Cc1ccc(S(=O)(=O)c2nc(-c3ccc(F)cc3)oc2SCC(N)=O)cc1	0.7%	-1.5%	-3.7%	-25.9%	1.8%
COc1cccc([C@@H]2Oc3ccc(OC)cc3C(=O)[C@H]2O)c1	-22.7%	?	?	5.01µM*	7.31µM*
COc1ccc(NN=Nc2ccc([N+](=O)[O-])cc2)cc1	2.39µM*	?	3.55µM*	.	?
COc1c(C)cccc1C(=O)Nc1ccc(N2CCN(S(C)(=O)=O)CC2)cc1	15.1µM*	3.98µM*	3.16µM*	?	?
CCCCn1nc2cc(C(=O)N[C@H](C)C3CCCCC3)ccc2c1OCC	-0.6%	-1.2%	-0.6%	-36.4%	-4.1%
CCCCCC(=O)Nc1nnc(CCc2ccccc2)s1	-2.6%	-1.5%	3.9%	.	1.7%
CC1(C)OC(=O)C(=CNC(CCC(N)=O)C(=O)O)C(=O)O1 (configuration not stated)	2.0%	-2.3%	-4.1%	21.7%	-2.7%
O=C(Nc1ccccc1)Nc1ccc2ncoc2c1	12µM*	?	?	11.2µM*	?
Cc1cc2oc(C(=O)Nc3nonc3C)c(C)c2cc1Cl	-5.7%	?	3.55µM*	.	?
CC(=C/c1ccco1)/C=N/N1CCN(c2ccccc2)CC1	2.69µM*	2.51µM*	1.78µM*	?	?
O=C(/C=C/c1cccc(F)c1)OCC(=O)N1CCCc2ccccc21	-0.5%	1.1%	-6.6%	.	2.9%
O=C(CSc1ccc(Cl)cc1)NCc1ccncc1	2.9%	-1.3%	-3.7%	-10.9%	-1.0%
COc1cccc(NC(=O)c2ccc3c(O)c(S(=O)(=O)c4ccccc4)c(=O)[nH]c3c2)c1	19µM*	2.0%	-0.1%	.	0.3%[9.26 µM]
NC(=O)CSc1nnc(-c2ccccc2Br)n1-c1cccc(C(F)(F)F)c1	-3.0%	-0.4%	-1.3%	-4.4%	-0.9%
CC1=NN(c2ccccc2)C(=O)C1C(=O)C(=O)Nc1ccc(F)cc1 (configuration not stated)	9.53µM*	?	3.16µM*	.	?
CN(C)c1ccc(/C=C2\CCCCC2=O)cc1	2.69µM*	3.55µM*	3.16µM*	22.4µM*	5.8µM*
CN(CC(=O)Nc1ccc(F)cc1)C(=O)COC(=O)CNC(=O)c1sc2ccccc2c1Cl	-20.0%	-2.0%	0.4%	.	3.3%
COc1cccc(C(=O)NCCSc2ccc(F)cc2)c1	19µM*	?	?	12.6µM*	17.6%
O=C(Nc1ccc(N2CCOCC2)cc1)c1cnsn1	0.953µM*	?	?	2.82µM*	0.164µM*
Cc1cccc(C)c1N/C=C/c1onc(C)c1[N+](=O)[O-]	3.1%	.	.	-0.9%	.
